Source: PubChem
Rows were chosen to be rich in hits. Some 15% of all compounds tested hit in one or more screens of this group.
Sm TGR inh – inhibitors of Schistosoma mansoni thioredoxin glutathione reductase; Q962Y6; purified TGR, DTNB reduction, TNB absorbance 405 nm; Potency, µM (doses to about 114 µM), inactives show at the highest dose activity change, negative = inhibition, actives largely listed as inhibitors; 3% of 360,000 active; AID 485364; also: potency is read from the fitted curve at half-maximal effect; % is scaled to controls: 0 for no effect and ±100 for the full control effect; nearly all actives have a fitted effect of over 60% in size
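First, TGR (20 nM dispensed) and NADPH were mixed with compound. Second, a 15 min room-temperature incubation followed. Third, further NADPH and then DTNB were added to start the reaction. Finally, TNB absorbance was monitored kinetically.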
HCV inhibitor – inhibitors of hepatitis C virus infection; Huh7.5.1 HCVcc-Cre infection, luciferase reporter, 44 h; Potency, µM (titrated, usually from 41.8 µM), for the others: top-dose activity change, negative = inhibition, usual class: inhibitors; 3.4% of 340,000 active; AID 651820; also: potency is read from the fitted curve at half-maximal effect; % is scaled to controls: 0 for no effect and ±100 for the full control effect
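Reporter virus HCVcc-Cre (~0.5 moi) infects cells exposed to compound; seeding density 1,000 cells/well with 4 h settling beforehand. Luminescence, 15 sec read, taken 44 h post-infection following a 15 min RT substrate incubation.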
HCMV inh – inhibitors of human cytomegalovirus; HFF cells, HCMV-luciferase reporter, 72 h; stronger effect = lower value; 4.5% of 410,000 active; activity change, negative = inhibition, % at 57.5 µM; in the data active = activity change below about -60%; inconclusive = no clear call, values can overlap the other calls; inactive = above about -39%; also: % is scaled to controls: 0 for no effect and ±100 for the full control effect
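Luciferase read-out from HCMV-luciferase-infected HFFs (MOI 1 PFU/cell) 72 h post infection at 37C; compounds added after 16 h cell attachment; activity normalized between buffer-only basal and Salinomycin (10uM) inhibitor controls.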
SARS PLpro yeast – SARS-CoV PLP inhibition in yeast | Potency, µM (doses to about 32.9 µM), without a hit: at the highest dose activity, positive = growth rescue, most hits filed as activators | 0.19% of 330,000 active | S. cerevisiae expressing SARS-CoV PLpro, growth rescue; calls by dose curve; also: potency is read from the fitted curve at half-maximal effect; 0% is about no effect; nearly all actives have a fitted effect of over 55% in size
Pf growth 48h – inhibits P. falciparum growth in the first generation, 48 h; P. falciparum luciferase growth in erythrocytes, 48 h; Potency, µM (highest dose often 28.7 µM), for the others: at the highest dose activity change, negative = inhibition, hits mostly inhibitors; 5.9% of 310,000 active; AID 504832; also: potency is read from the fitted curve at half-maximal effect; % is scaled to controls: 0 for no effect and ±100 for the full control effect
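Compounds are pin-transferred into medium, infected erythrocytes (2% hematocrit, 0.1% parasitemia final) are added, and plates sit one parasite generation at 37 C in 5% CO2. Detection reagent is then added and luminescence measured.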
Pf growth 96h – P. falciparum growth inhibition at 96 hour, primary screen for plastid delayed-death inhibitors. Potency, µM (top dose mostly 28.7 µM), inactives show at the highest dose activity change, negative = inhibition, usual class: inhibitors. 6.9% of 320,000 active. P. falciparum luciferase reporter growth, 96 h. AID 504834; also: potency is read from the fitted curve at half-maximal effect; % is scaled to controls: 0 for no effect and ±100 for the full control effect
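Infected RBCs, 2% Hct / 0.05% parasitemia final; luciferase-reporter P. falciparum; cpd 96 h, 37 C, 5% CO2; luciferase detection reagent; luminescence.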
* hit, by the source's call; [ ] = another dose, or the depositor's remark. Unless noted, calls follow the shape of the dose curve; as a rule, active = well fitted curve in the direction sought with a large enough effect; inconclusive = small, poorly fitted or top-dose-only effect, or another doubt; inactive = no such curve, though single readings can be large; an effect the other way counts as inactive or inconclusive.

What do the screens show for `COc1cc(CN2CCN(S(=O)(=O)c3ccccc3)CC2)cc(OC)c1O`?
Sm TGR inh: 4.47µM*; HCMV inh: 17.5

How did Cc1cc(C)cc(NC(=O)c2ccc(Cn3nc(C)c(Cl)c3C)o2)c1 do in these assays?
Sm TGR inh: inconclusive; HCV inhibitor: inconclusive; HCMV inh: -3.6; SARS PLpro yeast: -5.2%; Pf growth 48h: inconclusive; Pf growth 96h: inconclusive

How did COC(=O)Nc1ccc2c(c1)N(C(=O)CCCl)c1ccccc1S2 do in these assays?
Sm TGR inh: -26.9%; HCV inhibitor: inconclusive; SARS PLpro yeast: -9.1%; Pf growth 48h: 7.0%[0.00184 µM]; Pf growth 96h: -18.4%

Results for Cn1nnc2cc(NC(=O)Nc3cccc(C(F)(F)F)c3)ccc21 ?
Sm TGR inh: 17.8%; HCV inhibitor: -1.7%; HCMV inh: -35.4; SARS PLpro yeast: 13.9%; Pf growth 96h: 0.1%

Results for COc1ccccc1CNC(=O)Cc1ccccc1 ?
Sm TGR inh: -2.4%; HCV inhibitor: -19.3%; HCMV inh: 106.7; Pf growth 48h: 0.0%; Pf growth 96h: -8.3%

What do the screens show for `Cn1ccc(-c2ccccc2)n1`?
Sm TGR inh: -6.9%; HCV inhibitor: 15.2%; HCMV inh: -26.2; SARS PLpro yeast: 0.1%; Pf growth 48h: 4.4%; Pf growth 96h: 1.65µM*

How did COCCCNS(=O)(=O)c1ccc(N2CCCCS2(=O)=O)cc1 do in these assays?
Sm TGR inh: 5.1%; HCMV inh: -15.7

Results for Cc1cccc(C[C@H](C(=O)O)N2C(=O)c3ccc(C(=O)O)cc3C2=O)c1 ?
Sm TGR inh: -1.2%; SARS PLpro yeast: 2.0%; Pf growth 48h: -4.7%; Pf growth 96h: -7.7%

What do the screens show for `CCCCn1c(N)c(N(CC(C)C)C(=O)CCCc2nc3ccccc3c(=O)[nH]2)c(=O)[nH]c1=O`?
Sm TGR inh: 4.0%; HCV inhibitor: 4.7%; HCMV inh: -6.3; SARS PLpro yeast: 1.3%; Pf growth 48h: 5.4%; Pf growth 96h: 1.5%

Results for COc1ccc(NCc2nn(CC(=O)c3ccc(Br)cc3)c3[n+]2CCCCC3)cc1 ?
Sm TGR inh: -13.7%; HCV inhibitor: 1.8%; HCMV inh: -37.8; SARS PLpro yeast: -0.1%; Pf growth 48h: 1.85µM*; Pf growth 96h: inconclusive

What do the screens show for `Cc1ccc(N2C(=O)c3ccccc3C2=O)cc1`?
Sm TGR inh: -0.7%; HCV inhibitor: 15.0%; HCMV inh: inconclusive; SARS PLpro yeast: -2.2%; Pf growth 48h: 7.0%; Pf growth 96h: 13.7%

How did Cc1ccc(N2CC(NC(=O)c3cc4ccccc4o3)CC2=O)cc1 (stereo unspecified) do in these assays?
Sm TGR inh: 5.4%; HCMV inh: 41.3

What do the screens show for `COc1ccc(CN2CCN(C(=O)C3CCN(C(=O)Nc4ccccc4)CC3)CC2)cc1OC`?
HCV inhibitor: -12.7%; HCMV inh: 21.0; SARS PLpro yeast: 3.1%

Results for COCCCn1c(SCC(=O)N2CCOCC2)nc2cc(Cl)ccc2c1=O ?
Sm TGR inh: -7.3%; HCV inhibitor: -4.9%; HCMV inh: -4.0; SARS PLpro yeast: -2.1%; Pf growth 48h: 10.4µM*; Pf growth 96h: -3.9%

What do the screens show for `Nc1[nH]c(C(=O)c2ccccc2)c(-c2ccccc2Br)c1C(=O)NCCc1ccc(Cl)cc1Cl`?
HCMV inh: 37.2

Results for O=C(c1cccc(S(=O)(=O)NCc2ccccc2)c1)N1CCN(Cc2ccccc2)CC1 ?
Sm TGR inh: -16.8%; HCV inhibitor: -7.3%; HCMV inh: -96.7*; SARS PLpro yeast: -1.7%; Pf growth 48h: -7.9%

What do the screens show for `Cc1ccc(NC(=O)Nc2nnc(N(CC(C)C)CC(C)C)s2)cc1Cl`?
Sm TGR inh: 1.4%; HCMV inh: 22.6

Results for CCOC(=O)/C(=N\Nc1ccc(OC)cc1)c1csc(Nc2ccccc2)n1 ?
Sm TGR inh: -9.2%; HCV inhibitor: 1µM*; HCMV inh: -34.5; SARS PLpro yeast: -4.4%; Pf growth 96h: 10.4µM*

How did Brc1ccc(C2Nc3cccc4cccc(c34)N2)s1 do in these assays?
Sm TGR inh: 20µM*; HCV inhibitor: -6.5%; HCMV inh: -39.6; SARS PLpro yeast: 2.1%; Pf growth 48h: inconclusive; Pf growth 96h: 36.9%

What do the screens show for `O=C(/C=C/c1ccc([N+](=O)[O-])s1)N1CCN(c2ccccc2)CC1`?
Sm TGR inh: -15.1%; HCV inhibitor: inconclusive; HCMV inh: -70.5*; SARS PLpro yeast: 1.0%; Pf growth 48h: inconclusive; Pf growth 96h: inconclusive

What do the screens show for `C=CCn1c(SCC(=O)Nc2ccc(F)cc2F)nc2c([nH]c3ccccc32)c1=O`?
Sm TGR inh: -19.0%; HCV inhibitor: -22.2%; HCMV inh: -2.4; SARS PLpro yeast: 2.0%; Pf growth 48h: 3.0%; Pf growth 96h: 8.8%

How did CCc1ccc(NC(=O)CC2C(=O)OCCN2CC)cc1 (stereo unspecified) do in these assays?
Sm TGR inh: 14.1µM*; HCMV inh: 9.0

How did CC(Sc1nn(-c2ccccc2)c(=S)s1)C(=O)NCC1CCCO1 (stereo unspecified) do in these assays?
Sm TGR inh: -0.5%; HCV inhibitor: -3.4%; HCMV inh: -22.1; Pf growth 48h: 9.28µM*; Pf growth 96h: 13.1µM*

What do the screens show for `Cc1[nH]c2c(C)cccc2c1CC(=O)O`?
Sm TGR inh: -32.9%; HCV inhibitor: 16.3%; HCMV inh: -13.4; SARS PLpro yeast: 5.3%; Pf growth 48h: 34.1%; Pf growth 96h: 77.9%

What do the screens show for `CN(CC(=O)NCc1ccc(Cl)cc1)S(=O)(=O)c1cccc2nsnc12`?
Sm TGR inh: 3.9%; HCV inhibitor: -17.3%; HCMV inh: -25.3; SARS PLpro yeast: -3.7%; Pf growth 48h: 19.7%; Pf growth 96h: inconclusive

What do the screens show for `CC(C)Cc1nc(N2CCOCC2)c(C#N)c2c1COC(C)(C)C2`?
Sm TGR inh: -2.3%; HCV inhibitor: inconclusive; HCMV inh: 30.8; SARS PLpro yeast: -2.0%; Pf growth 48h: 10.4µM*

How did CC(C)(C)OC(=O)NC(CCNC=C1C(=O)OC(C)(C)OC1=O)C(=O)O (stereo unspecified) do in these assays?
Sm TGR inh: -15.2%; HCV inhibitor: -21.7%; HCMV inh: 44.0; SARS PLpro yeast: 5.6%; Pf growth 48h: 23.3%; Pf growth 96h: 8.28µM*

How did COc1ccc(OCCn2c(C)c(/C=N/n3cnnc3)c3ccccc32)cc1 do in these assays?
Sm TGR inh: -12.3%; HCV inhibitor: -17.3%; SARS PLpro yeast: -3.4%; Pf growth 48h: inconclusive; Pf growth 96h: 11.7µM*
